Hits are enriched below; roughly 12% of the tested compounds scored in any of these assays.
Sfp inh = Sfp phosphopantetheinyl transferase inhibition; Biochemical Sfp PPTase activity, qHTS; actives 3.5% (n = 310,000); Potency, µM, without a hit: largest response in the series, negative = inhibition, actives largely listed as inhibitors; Q9F4F7;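 note: the enzyme is Sfp with the accession as filed and its product quenches rhodamine fluorescence; 0% = enzyme reaction without inhibitor and -100% = no enzyme wells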
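Compounds were incubated with enzyme (final 15 nM) for 15 min at room temperature before substrate addition started the reaction. Fluorescence at 525 nm excitation, 598 nm emission was recorded immediately and after 30 minutes.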
G9a inh = G9a (human) methyltransferase inhibition; Q96KQ7; G9a H3K9 monomethylation, AlphaScreen, 2 h; Potency, µM (top dose mostly 102 µM), inactives show top-dose activity, negative = inhibition, usual class: inhibitors; actives 8.8% (n = 350,000); AID 504332; note: % is set by controls: 0 for no effect and ±100 for the full control effect; nearly all actives have a fitted effect of over 75% in size
Target sequence (Q96KQ7 913-1193 limits assumed): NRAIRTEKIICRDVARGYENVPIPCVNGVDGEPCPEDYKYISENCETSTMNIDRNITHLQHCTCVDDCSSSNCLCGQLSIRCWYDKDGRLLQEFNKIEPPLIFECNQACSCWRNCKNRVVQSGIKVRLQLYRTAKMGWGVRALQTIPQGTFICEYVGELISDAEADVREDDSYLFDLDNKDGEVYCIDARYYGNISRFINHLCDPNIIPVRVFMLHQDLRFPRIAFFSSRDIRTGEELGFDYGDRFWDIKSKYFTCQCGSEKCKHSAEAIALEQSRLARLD
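Enzyme 20 nM + cpd, 15 min RT; add b-H3K9 pep 500 nM / SAM 20 uM; 2 h RT; anti-H3K9me1 Ab 0.5 ug/mL + SA donor / anti-rabbit acceptor beads 20 ug/mL each, 10 min; AlphaScreen read.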
L3MBTL1 block = blocks human L3MBTL1; actives 0.66% (n = 230,000); Q9Y468; AlphaScreen L3MBTL1–H3K9me1 peptide binding; AID 485360; Potency, µM (titrated, usually from 57.1 µM), for inactives: top-dose activity, negative = inhibition, most hits filed as inhibitors; note: % is set by controls: 0 for no effect and ±100 for the full control effect; nearly all actives have a fitted effect of over 60% in size
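Displacement of a biotinylated histone H3(1-15) peptide monomethylated at Lys9 (75 nM) from L3MBTL1 (50 nM) was measured by AlphaScreen after a 30 min room-temperature compound incubation; cefsulodin titration served as intraplate control.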
HP1b chromo inh = blocks HP1-beta chromodomain binding to methylated histone tails. P83916. AlphaScreen HP1-beta / biotin-H3K9me3 peptide binding. Potency, µM (highest dose often 114 µM), without a hit: top-dose activity change, negative = inhibition, hits mostly inhibitors. actives 0.56% (n = 390,000); note: nearly all actives have a fitted effect of over 70% in size
Target sequence (P83916 whole entry, looked up): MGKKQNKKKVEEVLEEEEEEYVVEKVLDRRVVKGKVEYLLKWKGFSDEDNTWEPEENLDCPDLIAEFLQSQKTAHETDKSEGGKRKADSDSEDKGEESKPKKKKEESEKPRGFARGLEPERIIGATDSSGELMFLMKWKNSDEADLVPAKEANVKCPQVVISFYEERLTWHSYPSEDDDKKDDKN
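Compound inhibition of the preformed complex between 50 nM HP1-beta and 50 nM biotinylated H3K9me3 peptide was read by AlphaScreen. Buffer was PBS pH 7.4 with 0.01% Tween-20. Incubations ran 30 min at room temperature, with 10 ug/mL donor/acceptor beads.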
JMJD2A Tudor = inhibitors of human JMJD2A Tudor domain. AlphaScreen JMJD2A-Tudor / H3K4me3 peptide binding. Potency, µM (titrated, usually from 114 µM), for the others: at the highest dose activity change, negative = inhibition, actives largely listed as inhibitors. actives 4.4% (n = 390,000). O75164; note: % is set by controls: 0 for no effect and ±100 for the full control effect; nearly all actives have a fitted effect of over 50% in size
BAZ2B block = blocks human BAZ2B. actives 4.4% (n = 360,000). AlphaScreen BAZ2B-H3K14Ac peptide displacement. Potency, µM (doses to about 114 µM), for the others: at the top dose activity change, negative = inhibition, actives largely listed as inhibitors; note: % is set by controls: 0 for no effect and ±100 for the full control effect; nearly all actives have a fitted effect of over 60% in size
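BAZ2B 50 nM plus b-H3(5-23)K14Ac 50 nM, PBS pH 7.4/0.01% Tween-20, 30 min RT; compound added (max 110 uM), 30 min RT; streptavidin donor/Ni-chelate acceptor beads 10 ug/mL final, 20 min dark; AlphaScreen read.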
* hit, by the source's call; ? = inconclusive; . = not tested or not shown; ! = not confirmed by another sample; [ ] = remark or other dose. Calls come from the whole dose curve; as a rule, active = well fitted curve in the direction sought with a large enough effect; inconclusive = small, poorly fitted or top-dose-only effect, or another doubt; inactive = no such curve, though single readings can be large; an effect the other way counts as inactive or inconclusive. Potency is the fitted concentration of half-maximal effect.

SMILES | Sfp inh | G9a inh | L3MBTL1 block | HP1b chromo inh | JMJD2A Tudor | BAZ2B block
Cc1cc(C)n(CCc2nc3c4ccccc4nc(SCc4ccc(Cl)cc4)n3n2)n1 | . | 1%[59 µM] | . | -6% | -23% | -2%
NC(=O)CSc1nnc(-c2ccc(S(=O)(=O)N3CCCC3)cc2)o1 | 1% | 11µM* | -1% | 38% | -9% | 0%
CC(C)c1ccc(S(=O)(=O)c2cnc(SCC(=O)Nc3ccc(F)cc3F)nc2N)cc1 | . | 6%[59 µM] | . | 20% | -10% | -4%
CCCC(=O)NC(c1ccco1)c1cc([N+](=O)[O-])c2cccnc2c1O (stereo not given) | 14µM* | 28µM* | . | 54% | -20%[11.4 µM] | 7.9µM*
CC(C)c1ccc(N2C(=O)CC(Sc3nc4ccccc4o3)C2=O)cc1 (stereo not given) | ? | 45µM* | -6% | 57% | -15% | 0%
COc1ccc(NC2CCCN(C(=O)CCc3cccc(F)c3)C2)cc1 (stereo not given) | 2% | 50µM* | . | -17% | ? | ?
Cc1ccc(O)c([C@H](CCN(C(C)C)C(C)C)c2ccccc2)c1 | 14% | 4%[12.7 µM] | . | 24% | -14% | -33%
COc1cnc(-c2ccccn2)nc1Oc1cccc(C(F)(F)F)c1 | 0% | -11% | . | . | . | ?
Cc1ccc(NC(=O)CNCc2cccs2)c(Br)c1 | 5% | ? | 6% | 103% | -1% | -4%
COc1ccc(CNc2ccnc(-c3cccc(NS(C)(=O)=O)c3)n2)c(OC)c1 | -20% | 9%[0.501 µM] | . | . | . | .
COCCCNC(=S)N/N=C/c1ccc2ccccc2c1 | -12% | 50µM* | -9% | 13% | -33% | ?
CCOc1ccc(OCC)c(NC(=O)CN(C)S(=O)(=O)c2ccc3[nH]c(=O)oc3c2)c1 | . | -6%[59 µM] | . | 36% | -23% | -23%
COc1cccc(OC)c1OCCCCN1CCCC1 | -22% | ? | -24% | ? | 7.9µM* | ?
COc1ccccc1OC(C)C(=O)Nc1cccc(-c2nc3ccccc3s2)c1 (stereo not given) | . | 8.9µM* | . | 18% | 0% | 2%
N#Cc1ccsc1NC(=O)COc1ccc(-c2nnco2)cc1 | -29% | 40µM* | -11% | 29% | -25% | -5%
CCOc1ccc(C(=S)N2CCCC2)cc1OCC | 56µM* | 10µM* | 1% | -10% | -6% | 6%
COc1cc(/C=C/c2nc(C#N)c(N3CCCCCC3)o2)cc(OC)c1OC | . | ? | . | 6% | -11% | ?
CC1=NC(=O)C(N=Nc2ccccc2)N1c1ccccc1 (stereo not given) | -1% | 8.9µM* | -25% | -32% | 11µM* | 8.9µM*
COCCCNCCOCCSc1ccc(Cl)cc1 | 50µM* | ? | 6% | ? | 1.8µM* | ?
Clc1cccc(CN2CCCCCC2)c1Cl | -2% | 20µM* | 5% | ? | 0.71µM* | ?
CCOc1ccc(CCNC(=O)C2CCN(Cc3nc(-c4ccc(OC)c(OC)c4)oc3C)CC2)cc1OCC | . | -2%[59 µM] | . | 40% | -1% | -19%
C/C=C(\C)CN1CCN(c2ccc(C)cc2)CC1 | -10% | 10µM* | . | -64% | 7.1µM* | 25µM*
Cc1ccc(S(=O)(=O)N2CCN(CC(=O)N/N=C/c3ccccc3OCC(=O)O)CC2)cc1 | 17% | . | . | 14% | 40µM* | -14%
CC(C)CCNC(=O)c1cc(-c2ccco2)nc2ccccc12 | -4% | 31%[12.7 µM] | . | 15% | -10% | -6%
COc1ccc(C2=Nn3c(nnc3-c3ccccn3)SC2)cc1 | -9% | -97% | ? | 25% | 40µM* | 25µM*
SMILES | Sfp inh | G9a inh | L3MBTL1 block | HP1b chromo inh | JMJD2A Tudor | BAZ2B block
Cc1cc(C)c(NC(=O)CN2c3ccccc3S(=O)(=O)c3ccccc32)c(C)c1 | . | 10%[59 µM] | . | 85% | -27% | 0%
CC(C)n1cnc(S(=O)(=O)N2CCCC(C(=O)NCc3ccccc3Cl)C2)c1 (stereo not given) | . | 7%[59 µM] | . | 32% | -13% | -11%
O=C(NCCN1CCCC1)c1ccc2c(c1)N(Cc1ccc(F)cc1)C(=O)c1ccccc1S2=O (stereo not given) | 0% | 40µM* | 3% | 27% | -22% | 1%
Cn1c(=O)[nH]c(=O)c2c1nc(SCC(=O)O)n2Cc1ccccc1 | 18% | 22µM* | 2% | ? | 25µM* | 8%
CC1CCCCC1NC(=O)CNC(=O)c1cccs1 (stereo not given) | . | 14µM* | -4% | 20% | 12% | -1%
Cc1ccc(-c2nc3sc(CCNC(=O)c4ccco4)c(C)n3n2)cc1 | . | -4%[59 µM] | . | 14% | -25% | -14%
CC1(c2ccccc2)NC(=O)N(CC(=O)Nc2nc(-c3ccccn3)cs2)C1=O (stereo not given) | . | -43%[2.33 µM] | -17% | -10% | 45µM* | 50µM*
COc1ccccc1C(=O)/C=C/c1ccc(N2CCCCC2)c([N+](=O)[O-])c1 | 1% | 13µM* | ? | 32µM* | 8.9µM* | 6.3µM*
CN1CCN(c2ccc(NC(=O)c3ccc4c(c3)OCCO4)cc2)CC1 | 21% | 45µM* | -11% | 6% | -18% | -16%
CC1CN(S(=O)(=O)c2cccc(C(=O)OCC(=O)c3cccs3)c2)CC(C)O1 (stereo not given) | 1% | -12%[59 µM] | . | 25% | -20% | 0%
Cc1ccc(S(=O)(=O)c2cnc(SCC(=O)Nc3ccc4c(c3)OCCO4)[nH]c2=O)cc1Cl | . | -9%[59 µM] | . | 28%[57 µM] | -20% | -14%
CC(C)(C)c1cc(NCCCn2ccnc2)n2ncc(-c3ccc(Cl)cc3)c2n1 | -23% | . | 19% | 58% | -20% | ?
C/C=C/c1ccc(OCC(O)CNCC(c2ccc(OC)cc2)N(C)C)c(OC)c1 (stereo not given) | -24% | ? | . | -15% | 22µM* | 18µM*
COc1cccc(CNC(=O)c2c(C)oc3nc(C)nc(N4CCOCC4)c23)c1 | . | -1%[59 µM] | . | 31% | -4% | 10%[57.1 µM]
CCOC(=O)C(NCCCO)c1ccccc1 (stereo not given) | -1% | 50µM* | 2% | ? | 2.5µM* | -22%
COc1cccc(NC(=O)c2oc3ccc(S(=O)(=O)N4CCC5(CC4)OCCO5)cc3c2C)c1 | . | -18%[59 µM] | . | 18% | -6% | 4%
C/C(=N\NC(=O)c1cc(C)nc2ccccc12)c1ccccn1 | . | 25%[2.33 µM] | 28µM* | 44% | 20µM* | 7.9µM*
O=C(Nc1ccccc1NC(=O)NC1CCCCC1)NC1CCCCC1 | 27% | -1%[59 µM] | 4% | 16% | -8% | 12%
CC(C)C(=O)N1CCC(n2nccc2NC(=O)CCc2ccccc2)CC1 | 4% | 2% | . | 9% | 25µM* | -2%[57.1 µM]
